# Experimental data reported in PubChem BioAssay (NCATS).
# Results filed as inconclusive are left out. Where a call stands in place of a potency, no number is given. Values without a mark were called inactive. The source made the active and inactive calls. The call rests on the fitted dose curve; in most records, active means well fitted cell-killing curve with a large enough effect; inconclusive means small, poorly fitted or top-dose-only effect, or effect the other way; inactive means no such curve, though single readings can be large or run the other way.
# Columns and labels:
# [1] = Quantitative High-Throughput drug screen in 47 multiple myeloma cell lines against the NCATS MIPE library collection: KMS28PE_JCRB cell viability assay (AID 1918983); conditions: KMS28PE multiple myeloma viability, CellTiter-Glo ATP, 48 h; series mostly up to 45.8 µM; further: nearly all actives have a fitted effect of over 35% in size; further: potency means the concentration at half of the fitted maximal effect
# How it was run: (§1)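 Myeloma cells (500/well) treated with MIPE 4.0 compounds for 48 h at 37 °C, 5% CO2. Viability read as ATP via CellTiter-Glo luminescence after 5 min at RT; DMSO-only wells = 100%, media-only = 0% viability.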
# [2] = Quantitative High-Throughput drug screen in 47 multiple myeloma cell lines against the NCATS MIPE library collection: KMS34_JCRB cell viability assay (AID 1918985); conditions: KMS34 myeloma viability, CellTiter-Glo ATP luminescence, 48 h; series mostly up to 45.8 µM; further: nearly all actives have a fitted effect of over 40% in size
# How it was run: as §1
# [3] = Quantitative High-Throughput drug screen in 47 multiple myeloma cell lines against the NCATS MIPE library collection: OCIMY7_PLB cell viability assay (AID 1918987); conditions: OCI-MY7 myeloma viability, CellTiter-Glo ATP, 48 h; viability (% of DMSO): at 45.8 µM (top of the series); further: nearly all actives have a fitted effect of over 65% in size; further: potency means the concentration at half of the fitted maximal effect
# How it was run: as §1
# [4] = Quantitative High-Throughput drug screen in 47 multiple myeloma cell lines against the NCATS MIPE library collection: OPM1_PLB cell viability assay (AID 1918989); conditions: CellTiter-Glo, 48 h; series mostly up to 45.8 µM; further: nearly all actives have a fitted effect of over 40% in size; further: potency means the concentration at half of the fitted maximal effect
# How it was run: as §1
# [5] = Quantitative High-Throughput drug screen in 47 multiple myeloma cell lines against the NCATS MIPE library collection: U266_ATCC cell viability assay (AID 1919864); conditions: U266 myeloma viability, CellTiter-Glo ATP luminescence, 48 h; series mostly up to 45.8 µM; further: nearly all actives have a fitted effect of over 35% in size; further: potency means the concentration at half of the fitted maximal effect
# How it was run: as §1
# [6] = Quantitative High-Throughput drug screen in 47 multiple myeloma cell lines against the NCATS MIPE library collection: XG1_PLB cell viability assay (AID 1919866); conditions: CellTiter-Glo ATP, 48 h; series mostly up to 45.8 µM; further: nearly all actives have a fitted effect of over 35% in size; further: potency means the concentration at half of the fitted maximal effect
# How it was run: as §1
# [7] = Quantitative High-Throughput drug screen in 47 multiple myeloma cell lines against the NCATS MIPE library collection: UTMC2_PLB cell viability assay (AID 1919868); conditions: CellTiter-Glo ATP luminescence, 48 h; viability (% of DMSO control): at 45.8 µM (top of the series); further: nearly all actives have a fitted effect of over 55% in size; further: potency means the concentration at half of the fitted maximal effect
# How it was run: as §1
# [8] = Quantitative High-Throughput drug screen in 47 multiple myeloma cell lines against the NCATS MIPE library collection: RPMI8226_ATCC cell viability assay (AID 1919871); conditions: RPMI8226 myeloma viability, CellTiter-Glo ATP luminescence, 48 h; series mostly up to 45.8 µM; further: nearly all actives have a fitted effect of over 30% in size; further: potency means the concentration at half of the fitted maximal effect
# How it was run: as §1
# [9] = Quantitative High-Throughput drug screen in 47 multiple myeloma cell lines against the NCATS MIPE library collection: OPM2_DSMZ cell viability assay (AID 1919872); conditions: OPM2 myeloma viability, CellTiter-Glo ATP luminescence, 48 h; series mostly up to 45.8 µM; further: nearly all actives have a fitted effect of over 30% in size; further: potency means the concentration at half of the fitted maximal effect
# How it was run: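 Myeloma cell lines, 500 cells per well, exposed to MIPE 4.0 library compounds for 48 h at 37C, 5% CO2. Viability from ATP by CellTiter-Glo luminescence; normalised to DMSO (100%) and media-only (0%) wells.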
# [10] = Quantitative High-Throughput drug screen in 47 multiple myeloma cell lines against the NCATS MIPE library collection: KMS11_JCRBsus cell viability assay (AID 1919873); conditions: KMS11 myeloma viability, CellTiter-Glo ATP luminescence, 48 h; series mostly up to 45.8 µM; further: nearly all actives have a fitted effect of over 50% in size; further: potency means the concentration at half of the fitted maximal effect
# How it was run: as §1
# [11] = Quantitative High-Throughput drug screen in 47 multiple myeloma cell lines against the NCATS MIPE library collection: KMS28BM_JCRB cell viability assay (AID 1919874); conditions: CellTiter-Glo ATP, 48 h; series mostly up to 45.8 µM; further: nearly all actives have a fitted effect of over 35% in size; further: potency means the concentration at half of the fitted maximal effect
# How it was run: as §1
# [12] = Quantitative High-Throughput drug screen in 47 multiple myeloma cell lines against the NCATS MIPE library collection: OCIMY5_PLB cell viability assay (AID 1918988); conditions: OCI-MY5 myeloma viability, ATP luminescence, 48 h; series mostly up to 45.8 µM; further: nearly all actives have a fitted effect of over 65% in size; further: potency means the concentration at half of the fitted maximal effect
# How it was run: as §1
# [13] = Quantitative High-Throughput drug screen in 47 multiple myeloma cell lines against the NCATS MIPE library collection: XG6_PLB cell viability assay (AID 1919865); conditions: XG6 myeloma viability, CellTiter-Glo ATP luminescence, 48 h; series mostly up to 45.8 µM; further: nearly all actives have a fitted effect of over 40% in size; further: potency means the concentration at half of the fitted maximal effect
# How it was run: as §1
# [14] = Quantitative High-Throughput drug screen in 47 multiple myeloma cell lines against the NCATS MIPE library collection: VP6_DJ cell viability assay (AID 1919867); conditions: ATP luminescence, 48 h; series mostly up to 45.8 µM; further: nearly all actives have a fitted effect of over 40% in size; further: potency means the concentration at half of the fitted maximal effect
# How it was run: as §1
# [15] = Quantitative High-Throughput drug screen in 47 multiple myeloma cell lines against the NCATS MIPE library collection: PE2_PLB cell viability assay (AID 1919869); conditions: PE2_PLB myeloma cells viability, ATP luminescence, 48 h; series mostly up to 45.8 µM; further: nearly all actives have a fitted effect of over 35% in size; further: potency means the concentration at half of the fitted maximal effect
# How it was run: as §1
# [16] = Quantitative High-Throughput drug screen in 47 multiple myeloma cell lines against the NCATS MIPE library collection: PCM6_Riken cell viability assay (AID 1919870); conditions: CellTiter-Glo ATP, 48 h; series mostly up to 45.8 µM; further: nearly all actives have a fitted effect of over 30% in size; further: potency means the concentration at half of the fitted maximal effect
# How it was run: as §1
# [17] = Quantitative High-Throughput drug screen in 47 multiple myeloma cell lines against the NCATS MIPE library collection: SKMM1_PLB cell viability assay (AID 1919863); conditions: SKMM1 myeloma viability, CellTiter-Glo ATP, 48 h; viability: stronger effect = lower value; further: nearly all actives have a fitted effect of over 35% in size; further: potency means the concentration at half of the fitted maximal effect
# How it was run: as §1
Structure (SMILES),Potency [1],Potency [2],Potency [3],Potency [4],Potency [5],Potency [6],Potency [7],Potency [8],Potency [9],Potency [10],Potency [11],Potency [12],Potency [13],Potency [14],Potency [15],Potency [16],viability [17] [%],Potency [17]
CC(C)(O)[C@H]1CC[C@@](C)([C@H]2[C@@H](O)C[C@@]3(C)[C@@H]4C[C@H](O[C@@H]5O[C@H](CO)[C@@H](O)[C@H](O)[C@@H]5O)[C@H]5C(C)(C)[C@@H](O[C@@H]6OC[C@@H](O)[C@H](O)[C@@H]6O)CC[C@@]56C[C@@]46CC[C@]23C)O1,inactive,inactive,inactive,16.6 µM (active),inactive,inactive,inactive,inactive,inactive,inactive,inactive,–,–,–,–,–,–,–
CCCCCCCCCCCCCCCC(=O)OC[C@@H](NC(=O)C(Cl)Cl)[C@H](O)c1ccc([N+](=O)[O-])cc1,inactive,inactive,–,inactive,inactive,–,–,–,inactive,inactive,–,inactive,inactive,inactive,inactive,inactive,–,–
O=C(C=CC=Cc1ccc2c(c1)OCO2)N1CCCCC1,inactive,inactive,inactive,inactive,inactive,–,inactive,3.72 µM (active),–,inactive,–,–,–,2.64 µM (active),–,inactive,–,–
CC(=O)OCC(=O)[C@@]12N=C(C)O[C@H]1C[C@H]1[C@@H]3CCC4=CC(=O)C=C[C@]4(C)[C@@H]3[C@@H](O)C[C@@]12C,inactive,inactive,–,inactive,–,16.6 µM (active),–,0.469 µM (active),–,0.935 µM (active),inactive,–,–,–,inactive,11.8 µM (active),–,–
CN[C@H](CC(C)C)C(=O)N[C@H]1C(=O)N[C@@H](CC(N)=O)C(=O)N[C@@H]2C(=O)N[C@H]3C(=O)N[C@H](C(=O)N[C@H](C(=O)O)c4cc(O)cc(O)c4-c4cc3ccc4O)[C@H](O)c3ccc(c(Cl)c3)Oc3cc2cc(c3O[C@@H]2O[C@H](CO)[C@@H](O)[C@H](O)[C@@H]2O[C@H]2C[C@](C)(N)[C@H](O)[C@H](C)O2)Oc2ccc(cc2Cl)[C@H]1O,inactive,inactive,–,–,–,–,–,–,inactive,inactive,inactive,inactive,18.7 µM (active),13.2 µM (active),inactive,–,122,–
NS(=O)(=O)OC[C@@H]1C[C@@H](n2ccc3c(N[C@H]4CCc5ccccc54)ncnc32)C[C@H]1O,0.935 µM (active),–,0.743 µM (active),16.6 µM (active),8.33 µM (active),0.332 µM (active),–,–,inactive,0.296 µM (active),–,16.6 µM (active),–,1.48 µM (active),–,6.62 µM (active),–,1.05 µM (active)
Cc1coc2c1C(=O)C(=O)c1c-2ccc2c(C)cccc12,8.33 µM (active),–,5.9 µM (active),2.96 µM (active),20.9 µM (active),–,–,–,–,–,–,14.8 µM (active),–,11.8 µM (active),–,3.72 µM (active),–,14.8 µM (active)
C=CC(=O)Nc1cccc(Nc2nc(NC3CCC(N(C)C)CC3)nc3c2ncn3C(C)C)c1 (stereo not drawn),0.469 µM (active),–,0.0743 µM (active),0.469 µM (active),0.296 µM (active),0.105 µM (active),0.132 µM (active),1.05 µM (active),1.87 µM (active),0.372 µM (active),0.209 µM (active),0.0526 µM (active),0.0166 µM (active),0.235 µM (active),0.209 µM (active),0.209 µM (active),–,0.935 µM (active)
O=c1[nH]c(=O)n([C@H]2C[C@@H](O)[C@@H](CO)O2)cc1F,20.9 µM (active),–,0.59 µM (active),–,23.5 µM (active),9.35 µM (active),10.5 µM (active),–,–,0.526 µM (active),20.9 µM (active),26.4 µM (active),–,18.7 µM (active),14.8 µM (active),–,–,–
CCCNS(=O)(=O)Nc1ncnc(OCCOc2ncc(Br)cn2)c1-c1ccc(Br)cc1,inactive,inactive,–,inactive,inactive,inactive,inactive,–,inactive,inactive,inactive,–,inactive,inactive,–,inactive,–,–
CCn1c(=O)c2c(nc(C=Cc3ccc(OC)c(OC)c3)n2C)n(CC)c1=O,inactive,inactive,–,–,–,–,inactive,–,–,inactive,inactive,–,–,–,14.8 µM (active),inactive,123,–
COc1ccc2cc([S+]([O-])Cc3ncc(C)c(OC)c3C)nc2c1,inactive,inactive,–,–,–,inactive,–,inactive,inactive,inactive,–,inactive,inactive,inactive,–,inactive,122,–
CCN1CCN(C(=O)N[C@H](C(=O)N[C@@H]2C(=O)N3C(C(=O)O)=C(CSc4nnnn4C)CS[C@@H]23)c2ccc(O)cc2)C(=O)C1=O,inactive,–,inactive,inactive,–,inactive,–,–,inactive,inactive,inactive,inactive,–,–,–,–,–,–
C=C1C(=CC=C2CCC[C@]3(C)[C@@H]([C@H](C)CCCC(C)(C)O)CC[C@@H]23)C[C@@H](O)C[C@@H]1O,33.2 µM (active),–,6.62 µM (active),5.26 µM (active),4.18 µM (active),5.26 µM (active),5.26 µM (active),–,–,9.35 µM (active),1.87 µM (active),3.32 µM (active),3.72 µM (active),5.26 µM (active),13.2 µM (active),7.43 µM (active),–,–
